We go through 100 compounds from PubChem BioAssay AID371 (SRMLSC, 2006).

Structures are written as SMILES. The campaign covered roughly 3,300 compounds. About 280 (8.5%) were called active.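 How the source made its calls: active means mean growth inhibition over the two runs of 50% or more; inactive means mean growth inhibition under 50%.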 What follows is part of a selection rich in actives, with near analogues and random picks from the rest.

The test is described as follows: A549 NSCLC cell proliferation inhibitors – ATP luminescence, human non-small cell lung line, primary screen (AID 371).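 Further: compound exposure lasted 72 h before the ATP read; 0% = untreated cell signal and 100% = no luminescence left.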 The following applies: at 10 µM, active compounds read high.
With `C[C@]12CC[C@@H]3c4ccc(O)cc4CC[C@H]3[C@@H]1CC[C@@H]2OC(=O)CCC(=O)O`, the growth inhibition is 14.8% (inactive).

Turning to `COc1ccccc1-n1c(N)c(C(=O)NCC2CCCO2)c2nc3ccccc3nc21` (stereo not given), the growth inhibition is 52.9% (active).

With `CC(C)COc1ccc(C(=O)NC(CC(C)C)C(=O)O)cc1` (stereo not given), the growth inhibition is -8.3% (inactive).

`Clc1ccc(-c2nn3c(-c4cccc(Cl)c4)nnc3s2)cc1`: the growth inhibition was 22.7% (inactive).

For `OC1(C2(O)CC(c3ccccc3)ON2)CCCCC1` (stereo not given), the growth inhibition is 19.6% (inactive).

Turning to `Cc1ccnc(N2CCN(c3c4c(c(C#N)c5nc6ccccc6n35)CCC4)CC2)c1`, the growth inhibition is 7.43% (inactive).

As to `Cc1ccc2c(=O)c(CN(C)C3CCN(C)CC3)c(C)[nH]c2c1C`, the growth inhibition is 5.56% (inactive).

With `CCCCc1nc(NCCNC(=O)c2ccco2)c(C#N)c2c1CSC(C)(C)C2`, the growth inhibition is 56.1% (active).

On to `O=c1c2c3c(sc2n2cnnc2n1Cc1ccccc1)CN(Cc1ccccc1)CC3`, for which the growth inhibition is 70.5% (active).

On to `Nc1nnnn1/N=C/c1ccccn1`, for which the growth inhibition was 3.3% (inactive).

For `COc1cc(C(=O)Nc2ccc(O)cc2C(=O)O)ccc1OC(C)=O`, the growth inhibition was 2.72% (inactive).

For `Cn1c(=O)c2c(nc(NCc3ccco3)n2Cc2ccc(Cl)cc2Cl)n(C)c1=O`, the growth inhibition is 0.48% (inactive).

For `CCSc1nc(N)c(C#N)c(-c2ccccc2Cl)c1C#N`, the growth inhibition was 3.11% (inactive).

`CCOC(=O)Cc1[nH]nc2c1C(c1cc(OC)ccc1OC)C(C#N)=C(N)O2` (stereo not given): the growth inhibition is -2.35% (inactive).

In the case of `CN(C)c1ccc(C=NCC2(O)CCOC(C)(C)C2)cc1` (stereo not given), the growth inhibition was -1.1% (inactive).

For the compound `CC(C)COC(=O)CCNc1n[nH]c(=O)[nH]c1=O`, the growth inhibition was 2.08% (inactive).

As to `COc1ccc2c(c1)[nH]c1c(=O)n(CC3CCCO3)cnc12` (stereo not given), the growth inhibition is 8.24% (inactive).

In the case of `O=c1c(O)c(-c2ccc(O)cc2O)oc2cc(O)cc(O)c12`, the growth inhibition was 4.21% (inactive).

Consider `CCCCC1CC1C(=O)Nc1ccc(OC)c(OC)c1` (stereo not given), for which the growth inhibition is 11% (inactive).

`CC(NC(=O)c1ccc(=O)oc1)c1ccccc1` (stereo not given): the growth inhibition was 3.88% (inactive).

On to `O=C(C1=C(O)C(=O)N(CCCN2CCOCC2)C1c1ccccn1)c1cccs1` (stereo not given), for which the growth inhibition is 1.45% (inactive).

For `COc1cccc(-c2nc(N3CCN(Cc4ccccc4)CC3)c3ccccc3n2)c1O`, the growth inhibition was 6.86% (inactive).

Consider `C=CCc1cccc(CNc2nc3ccccc3n2C(C)C)c1O`, for which the growth inhibition is 74.7% (active).

`COc1ccc2c(c1OC)C(=O)N1c3ccccc3C(=O)N(c3ccccc3)C21` (stereo not given): the growth inhibition was 36.5% (inactive).

For `CC(C)OC(=O)C(C#N)c1nc2ccccc2nc1N1CCN(Cc2ccc3c(c2)OCO3)CC1` (stereo not given), the growth inhibition was 3.13% (inactive).

Consider `COc1ccc(OC)c(C2=Nn3c(nnc3C3CCCCC3)SC2)c1`, for which the growth inhibition is 47.4% (inactive).

As to `CCCC(=O)Nc1nn(CCC)c2nc3ccccc3cc12`, the growth inhibition is -8.01% (inactive).

Take `c1ccc(N2CCN(c3nc(NCc4ccco4)c4ccccc4n3)CC2)cc1`: the growth inhibition was 90.4% (active).

Consider `CCCCOC(=O)CSC1=C(C#N)C(c2ccc3c(c2)OCO3)CC(=O)N1` (stereo not given), for which the growth inhibition was 40.3% (inactive).

For the compound `CCOC(=O)c1c(C)[nH]sc1=S`, the growth inhibition was 3.75% (inactive).

For the compound `c1ccc2c(c1)[nH]c1c(N3CCN(C4CCCCC4)CC3)ncnc12`, the growth inhibition is 37.9% (inactive).

For the compound `OCCN1CCN(CCCN2c3ccccc3Sc3ccc(Cl)cc32)CC1`, the growth inhibition was 90.6% (active).

Consider `COc1cc(C2NC(=O)NC(C)=C2C(=O)Nc2cccc(C)c2C)cc(OC)c1OC` (stereo not given), for which the growth inhibition was 0.87% (inactive).

Take `Cc1c(NC(=O)c2ccc(=O)oc2)c(=O)n(-c2ccccc2)n1C`: the growth inhibition was -1.44% (inactive).

With `CC1(C)C2CCC1(C)C(NC(=O)CCN1CCCCC1)C2` (stereo not given), the growth inhibition was 7.81% (inactive).

As for `CC(=Nc1cccc(O)c1)c1sc2ccccc2c1O`, the growth inhibition is 71.6% (active).

As to `CC(COc1ccccc1)NC(C)C(O)c1ccc(O)cc1` (stereo not given), the growth inhibition was 4.38% (inactive).

For the compound `Cn1c(=O)cc(NCc2ccccc2)[nH]c1=O`, the growth inhibition is 8.28% (inactive).

Regarding `Cc1c(C(=O)O)c(=S)sn1CCOc1ccccc1`, the growth inhibition is 3.85% (inactive).

For `Cn1c(=O)c2c(nc(NCc3ccc4c(c3)OCO4)n2Cc2ccccc2Cl)n(C)c1=O`, the growth inhibition is 20.1% (inactive).

For `CCCCOc1ccc(C(=O)CCN2CCCCC2)cc1`, the growth inhibition was -1.37% (inactive).

On to `Cn1c(NCc2ccccc2)nc2c1c(=O)n(Cc1ccc(Br)cc1)c(=O)n2C`, for which the growth inhibition is 72.5% (active).

In the case of `COc1cc2c(C(=O)N3CCN(c4ccccc4)CC3)c(C)oc2cc1Br`, the growth inhibition was 60.9% (active).

In the case of `Cc1cc(=O)n2[nH]c(N3C(=O)CCC3=O)nc2n1`, the growth inhibition was 1.01% (inactive).

For `CCc1cc2c(=O)c(-c3nc4ccccc4[nH]3)coc2cc1OC(=O)N1CCOCC1`, the growth inhibition was -4.96% (inactive).

`COc1cccc(OC)c1-c1nn2c(-c3ccccc3Cl)nnc2s1`: the growth inhibition is 21% (inactive).

For `CCOc1ccc(C2/C(=C(/O)c3ccc(OC)cc3)C(=O)C(=O)N2c2cc(C)on2)cc1OC` (stereo not given), the growth inhibition is -9.53% (inactive).

For `O=c1c(C=NCCCn2ccnc2)c(-c2ccccc2)[nH]n1-c1nc2ccccc2s1`, the growth inhibition is 17% (inactive).

For the compound `c1cncc(-c2nnc3sc(C4CCCCC4)nn23)c1`, the growth inhibition was 25.4% (inactive).

Regarding `CC[C@H]1OC(=O)C[C@@H](O)[C@H](C)[C@@H](O[C@@H]2O[C@H](C)C[C@H](N(C)C)[C@H]2O)[C@@H](CC=O)C[C@@H](C)C(=O)C=C[C@]2(C)O[C@H]2[C@@H]1C`, the growth inhibition is 24.4% (inactive).

Consider `N#Cc1c(N2CCOCC2)nc(N2CCCCC2)c2c1CCN(C1CCCCC1)C2`, for which the growth inhibition is 23.2% (inactive).

`COc1ccc(C2C(C#N)=C(C)NC3=C2C(=O)c2ccccc23)cc1` (stereo not given): the growth inhibition was 19.6% (inactive).

Consider `CCNC(=O)c1cc2c(=O)n3cccc(C)c3nc2n(CCc2ccccc2)c1=N`, for which the growth inhibition is 70.5% (active).

Consider `COc1ccc(OC)c(C2C(C(=O)c3ccco3)=C(O)C(=O)N2CCCN2CCOCC2)c1` (stereo not given), for which the growth inhibition was 4.05% (inactive).

As to `COc1ccc(CNc2oc(COc3ccccc3Cl)nc2C#N)cc1`, the growth inhibition is 34.1% (inactive).

Turning to `Cc1cccc(C)c1NC(=O)CSCC(=O)c1ccc(O)c(O)c1`, the growth inhibition was 76.2% (active).

As for `CCC(C(=O)Nc1nccs1)(C(F)(F)F)C(F)(F)F`, the growth inhibition is 12.8% (inactive).

Regarding `COc1ccc2c(c1)[nH]c1c(=O)n(CCN(C)C)cnc12`, the growth inhibition was 4.43% (inactive).

In the case of `O=c1[nH]cnc2c1cnn2Cc1ccccc1`, the growth inhibition is -3.92% (inactive).

For `CCOC(=O)c1[nH]c2ccc(Br)cc2c1NC(=O)CNC`, the growth inhibition was 15.7% (inactive).

Regarding `O=C(Nc1ccc(Cl)cn1)C1CCCN1S(=O)(=O)c1ccccc1` (stereo not given), the growth inhibition is -16.6% (inactive).

As to `C=CCOc1nc2c(c(=O)n(Cc3ccc(Cl)c(Cl)c3)c(=O)n2C)n1C`, the growth inhibition is 35.1% (inactive).

For `CCN(CC)CCNC(=O)c1c(C)oc2cc(Br)c(OC)cc12`, the growth inhibition is 29.2% (inactive).

On to `CC(C)Cc1nc(N2CCN(C(=O)C(C)C)CC2)c(C#N)c2c1CCC2`, for which the growth inhibition is 42.3% (inactive).

With `Cc1cccc(-n2ncc3c(NCc4ccco4)ncnc32)c1`, the growth inhibition is 63% (active).

In the case of `CCCCCSc1nc(O)cc(=O)[nH]1`, the growth inhibition was -0.41% (inactive).

As for `COC1=CC(=O)CC(C)C12Oc1c(Cl)c(OC)cc(OC)c1C2=O` (stereo not given), the growth inhibition is 51.2% (active).

As to `CCOC(=O)CSC1=C(C#N)C(c2ccc(C)cc2)C(C(=O)OC)C(=O)N1` (stereo not given), the growth inhibition is 8.41% (inactive).

Consider `CCN1CCc2c(C#N)c(N3CCCCC3)nc(N3CCOCC3)c2C1`, for which the growth inhibition is 4.36% (inactive).

As to `C=CCOc1nc2c(c(=O)n(C)c(=O)n2C)n1Cc1c(Cl)cccc1Cl`, the growth inhibition is 25.2% (inactive).

Regarding `CCCOc1cc(CN2CCCCC2)cc(C(C)=O)c1`, the growth inhibition is 5.4% (inactive).

For the compound `COc1ccc(Nc2nc(Nc3ccc(OC)cc3)nc(-n3[nH]c(=O)c(C)c3C)n2)cc1`, the growth inhibition was 39.1% (inactive).

In the case of `O=C(C1=C(O)C(=O)N(CCN2CCOCC2)C1c1cccnc1)c1cc2ccccc2o1` (stereo not given), the growth inhibition was 3.18% (inactive).

In the case of `O=C(c1ccco1)N1CCN(c2ncnc3c2[nH]c2ccccc23)CC1`, the growth inhibition was 25.7% (inactive).

With `C=C1C2(C(=O)Nc3nccs3)CCC(C2)C1(C)C` (stereo not given), the growth inhibition was 5.39% (inactive).

Turning to `CN(C)CCCN1c2ccccc2Sc2ccc(C(F)(F)F)cc21`, the growth inhibition was 90.7% (active).

For `CCCCC(C(=O)O)C(C)CC(=O)Nc1cccc(C(=O)O)c1` (stereo not given), the growth inhibition was -1.54% (inactive).

Consider `Cc1ccccc1NC(=O)NCCc1nc2ccccc2[nH]1`, for which the growth inhibition is -5.83% (inactive).

On to `COc1ccc(Nc2nnc(C)c3ccccc23)cc1C(N)=O`, for which the growth inhibition is -0.95% (inactive).

For `CC(=O)N=C(N)Sc1nc2ccccc2[nH]1`, the growth inhibition was 6.73% (inactive).

Regarding `O=C(c1ccc(F)cc1)N1CCC(N2CCCCCC2)CC1`, the growth inhibition is 0.08% (inactive).

For `CCCCCNc1nc(N2CCCC2)c2c(c1C#N)CCN(C)C2`, the growth inhibition is 95.5% (active).

With `CCOC(=O)CCNc1n[nH]c(=O)[nH]c1=O`, the growth inhibition is 4.05% (inactive).

With `N#Cc1c(N2CCOCC2)nc(-c2ccco2)c2c1CCCC2`, the growth inhibition was 7.04% (inactive).

For `CCCSc1nnc(NC(=O)Nc2ccccc2)s1`, the growth inhibition was 45.3% (inactive).

`N#C/C(=C\c1ccc(O)c(O)c1)C(=O)NCCCc1ccccc1`: the growth inhibition is 64.3% (active).

Regarding `Cc1c(/C(O)=C2\C(=O)C(=O)N(CCN(C)C)C2c2cccs2)cnn1-c1ccccc1` (stereo not given), the growth inhibition is 0.12% (inactive).

On to `COc1cc(C2CC(C(F)(F)F)n3ncc(C(=O)O)c3N2)cc(OC)c1OC` (stereo not given), for which the growth inhibition was 2.64% (inactive).

In the case of `CCCc1cc(-n2ccnc2C)n2c(nc3ccccc32)c1C#N`, the growth inhibition was -0.15% (inactive).

With `CCOC(=O)c1cc2c(=O)n3cccc(C)c3nc2n(CCc2ccccc2)c1=N`, the growth inhibition is 16.5% (inactive).

For the compound `CCOC(=O)c1cc2c(=O)n3ccccc3nc2n(Cc2ccccc2Cl)c1=N`, the growth inhibition was 52.6% (active).

For `O=c1cc(N2CCCCC2)nc2n1CCCS2`, the growth inhibition is 8.96% (inactive).

As for `Cc1ccc(S(=O)(=O)N2CCN(c3nc(C)c4c(c3C#N)CC(C)(C)OC4)CC2)cc1`, the growth inhibition is 30.2% (inactive).

Regarding `Cc1nc2ccccn2c(=O)c1CCN1CCC(C(=O)c2ccc(F)cc2)CC1`, the growth inhibition is 6.06% (inactive).

Consider `Cc1cc(C)n(C(=O)CSc2nc3ccccc3o2)n1`, for which the growth inhibition was -7.75% (inactive).

On to `CCCCC(=O)Nc1c(O)c2ccccc2[nH]c1=O`, for which the growth inhibition was 3.38% (inactive).

On to `CC(C)(C)n1cnc2cc(NS(=O)(=O)c3ccc(Br)cc3)ccc21`, for which the growth inhibition was 61.4% (active).

On to `COc1ccc(N/C(=N\c2nc(C)cc(C)n2)NC(=O)C(C)C)cc1OC`, for which the growth inhibition was 7.92% (inactive).

With `c1ccc(SCc2nc3ccccc3[nH]2)nc1`, the growth inhibition is 6.85% (inactive).

Regarding `CCCCN(CCCC)C(=O)CSc1nnc2n(C)c(=O)c3c4c(sc3n12)CCCC4`, the growth inhibition was 70% (active).
